From PubChem
Shown are actives, neighbours in structure and some others; about 27% of the full set was active somewhere.
CYP2C19 act – human CYP2C19 activators, primary screen, biochemical, luminescence | Cytochrome P450 2C19 (Homo sapiens), P33261 | recombinant CYP2C19, luciferin-H EGE luminescence; stronger effect = higher value; 0 = fully inhibited enzyme, 1 = untreated enzyme | activation factor at 5 µM | 96,000 tested, under 10 active | AID 1025, 2008;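 active = activation factor of at least 2 at 5 µM in the primary screen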
CYP2C9 inhib – blockers of cytochrome P450 2C9 activity – biochemical, luminescence, ADME assay, primary screen. CYP2C9 Supersomes, luciferin-H conversion. inhibition, % at 5 µM. P11712. 20% of 96,000 active;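 active = blocking of liver enzyme CYP2C9 beyond about 50% at 5 µM, limit read from the data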
CYP2C9 activ – human CYP2C9 activators, primary screen, biochemical, luminescence. Cytochrome P450 2C9 (Homo sapiens), P11712. recombinant CYP2C9, luciferin-H conversion; stronger effect = higher value; factor 1 = untreated enzyme, 0 = blocked. activation factor at 5 µM. 1.4% of 96,000 active. AID 1024, 2008;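 active = activation factor of 2 or more for CYP2C9 at a 5 µM dose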
Cav32 inh – Cav3.2 calcium influx blockers – cell-based, Fluo-4 calcium fluorescence, FDSS, MLSMR library, primary screen; 4% of 100,000 active; AID 449739, 2010; Voltage-dependent T-type calcium channel subunit alpha-1H (Homo sapiens), O95180; B-score at 10 µM; Cav3.2-expressing cells; stronger effect = lower value;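 active = single-dose well whose peak fluorescence ratio is a statistical outlier from its plate by either plate-standardised score or position-corrected B-score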
CYP2C19 inh – blockers of cytochrome P450 2C19 activity – biochemical, luminescence, ADME assay, primary screen; P33261; CYP2C19 Supersomes, luciferin-H EGE luminescence, 30 min; inhibition, % at 5 µM; 21% of 96,000 active;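 active = CYP2C19 inhibition above a set limit at 5 µM in the primary screen, cut at about 50% in these data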
Hits are given with their value; – = inactive; · = not tested or not shown.

SMILES | CYP2C19 act | CYP2C9 inhib | CYP2C9 activ | Cav32 inh | CYP2C19 inh
CCOC(=O)CON1C(=O)c2ccccc2C1=O | – | – | – | – | –
COc1ccc(CN2C(=O)c3cccnc3C2Nc2ccc(OC)c(Cl)c2)cc1 (centres undefined) | – | – | – | – | –
O=C(NCCc1ccccc1)c1cnn2c(C(F)F)cc(C3CC3)nc12 | – | – | – | – | 87
CCOC(=O)c1ccc2c(c1)nc(SCc1cn3ccsc3n1)n2CC | – | 52 | – | – | –
C=CCNC(=O)c1ccccc1NS(=O)(=O)c1ccc(SC)cc1 | – | – | – | – | 97
COc1ccc(CCCc2nnc(SCC(=O)Nc3cccc(C)c3)o2)cc1 | – | 63.8 | – | – | 53.5
O=C(Nc1cc(C(F)(F)F)ccc1N1CCOCC1)c1ccccc1 | – | – | – | – | 64
CC(NS(=O)(=O)c1ccc(Cl)cc1)C(=O)NCc1ccco1 (centres undefined) | – | – | – | · | 66
COC(=O)C1=C(C)N=C2SC(C#N)=C(N)N2C1c1cccc(OC)c1 (centres undefined) | – | 92 | – | – | 96
CN1C(=O)C(C(=O)NC(C)(C)C)C2c3ccccc3OC13CCCCC23 (centres undefined) | – | 60.5 | – | – | 57.9
COc1ccccc1-n1nnnc1SCC(=O)Nc1ccccn1 | – | – | – | – | –
C/C(NC(=O)c1cccs1)=C1\C(=O)C[C@@H]2[C@H]1C2(C)C | – | – | – | – | –
CCSc1nnc(NC(=O)c2nc(-c3ccccc3)n(-c3ccccc3)n2)s1 | – | 92 | – | – | 55
COCCNCC(=O)C12CC3CC(CC(C3)C1)C2 | – | – | – | – | –
O=C(CN1C(=O)CC(c2ccco2)Sc2ccccc21)Nc1ccccc1F (centres undefined) | · | · | · | – | ·
Cn1c(=O)n(C/C=C/c2ccccc2)c(=O)c2c1nc1n2CCCN1c1ccc(F)cc1 | – | – | – | – | –
CCN(CC)S(=O)(=O)c1cccc(NC(=O)C2SC(=Nc3ccc(C)cc3C)C(C(=O)NC(C)COC)=C2N)c1 (centres undefined) | – | 82.8 | – | -8.56 | –
CCn1c(C(=O)NCCCN2CCc3ccccc3C2)cc2sccc21 | – | – | – | – | 64
COc1ccc(S(=O)(=O)N(CC(=O)Nc2ccc3c(c2)OCO3)c2ccccc2OC)cc1 | – | 72 | – | – | –
Cc1nnc(NC(=O)CSc2ncnc3c2cnn3-c2ccccc2C)s1 | – | – | – | – | –
C=CCN(CC=C)S(=O)(=O)c1ccc(NC(=S)NC(=O)Cc2ccc(OC)cc2)cc1 | – | 72 | – | – | –
c1cncc(-c2nn3c(Cn4cnc5ccccc54)nnc3s2)c1 | – | – | – | – | –
c1ccc(N2CCN(c3ccccc3)C2c2ccncc2)cc1 | – | 89.7 | – | – | 86.7
C=CCc1cccc(CNc2nc3ccccc3n2CCC)c1O | – | – | – | – | –
O=C(Nc1cccc(Cl)c1Cl)c1ccncc1 | – | 68.6 | – | – | 89.8
SMILES | CYP2C19 act | CYP2C9 inhib | CYP2C9 activ | Cav32 inh | CYP2C19 inh
COc1ccc(OC)c(NC(=O)C2CCCN2C(=O)C2CCC(C)CC2)c1 (centres undefined) | – | 57.2 | – | – | 53.1
COc1cc(COc2ccc3c(C)c(Cc4ccccc4)c(=O)oc3c2)cc(OC)c1OC | – | 57 | – | · | –
O=C(CN1C(=O)C2C3C=CC(C3)C2C1=O)NCCC1=CCCCC1 (centres undefined) | – | – | – | – | 51
N#Cc1cccc(NC(=O)c2nc(-c3ccccc3)n(-c3ccccc3)n2)c1 | – | – | – | – | –
CCOC(=O)Cc1csc(SCC(=O)Nc2cc(Cl)ccc2Oc2ccccc2)n1 | – | 93.6 | – | -5.64 | 91.3
O=C(NCc1ccc(Cl)cc1)c1cccnc1 | – | – | – | – | 66
CS(=O)(=O)N(CC(=O)O)c1ccc2c(c1)OCO2 | – | – | – | · | –
COCCNC(=O)c1ccccc1NC(=O)c1ccc(Cl)c(S(=O)(=O)Nc2ccc(C)cc2C)c1 | – | 81 | – | – | –
CC1=C(C(=O)OC(C)C)C(c2ccccc2Cl)CC(=O)N1 (centres undefined) | – | – | – | – | 87
Cc1c(Br)cc(C(=O)N2CCCC2)c(C)c1C | – | – | – | – | 92.4
COCCNC(=O)CSc1nc2ccc(N3CCOCC3)cc2c(=O)n1CCc1ccccc1 | – | 64 | – | – | 61
O=c1c2cnn(-c3ccccc3)c2ncn1Cc1ccccn1 | – | – | – | – | –
CCNC(=O)NCCc1c[nH]c2ccc(Cl)cc12 | – | – | – | – | 78
C/C=C/c1ccc(Oc2nnnn2-c2ccc(C(N)=O)cc2)c(OC)c1 | – | – | – | – | –
CC(=O)C1=C(C)NC(SCc2cccc([N+](=O)[O-])c2)=C(C#N)C1c1ccco1 (centres undefined) | – | 83.5 | – | · | 100.0
CCCN=C1N/C(=C\c2ccco2)C(=O)N1c1ccccc1 | – | – | – | – | –
C(=C\c1ccccc1)/C=N/n1cnnc1 | – | – | – | – | 84
CN1CCc2nc3sc(C(=O)C45CC6CC(CC(C6)C4)C5)c(N)c3cc2C1 | – | – | – | · | –
O=[N+]([O-])c1cc(Cl)cc(/C=N\Nc2ccccn2)c1O | – | 50.1 | – | -3.75 | 53.9
Cc1cc(NC(=O)CSc2nnc(-c3c[nH]c4ccccc34)n2C)no1 | · | · | · | – | ·
CCCCN1C(=S)NC[C@@H]1Cc1ccccc1 | · | · | · | – | ·
O=C(CCN1CCc2ccccc2CC1)c1ccc2c(c1)OCCO2 | – | 71.1 | – | – | 55.0
COC(=O)c1ccc2c(c1O)C(=O)c1ccccc1C2=O | – | – | – | – | 59.5
NC(=O)c1cc(Cc2ccccc2)sc1NC(=O)c1ccco1 | – | 56 | – | – | –
CC(=O)Nc1cccc(NC(=O)c2ccco2)c1 | – | – | – | – | –
CCN(CC)Cc1c(O)ccc2c(=O)c(-c3ccc4c(c3)OCCO4)coc12 | – | – | – | – | –
CC(=O)C1=C(C)Nc2ncnn2C1c1ccccc1Cl (centres undefined) | – | – | – | – | –
C#CCOCCOCCOCCNc1nc(N2CCN(C(=O)Cn3cc(CCO)nn3)CC2)nc(N2CCN(C(=O)[C@H](C(C)C)n3cc(CCO)nn3)CC2)n1 | · | · | · | – | ·
COc1ccccc1N1CCN(C(=O)c2sc3nc(-c4ccccc4)cn3c2C)CC1 | – | 80.5 | – | – | –
COc1ccc(S(=O)(=O)Nc2cc(C(=O)NCCC(C)C)ccc2N2CCOCC2)cc1 | – | 61 | – | – | –
